HCMV antiviral = blocks human cytomegalovirus replication | activity change, negative = inhibition, % at 57.5 µM | hit rate 4.5% among 410,000 | HFF cells, HCMV-luciferase reporter, 72 h; stronger effect = lower value; in the data active = activity change below about -60%; inconclusive = no clear call, values can overlap the other calls; inactive = above about -39%
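Two-dose cell screen: HFF monolayers treated with compounds and infected with luciferase-expressing HCMV at 1 PFU/cell, 72 h at 37C, then lysed for luciferase measurement.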
Vaccinia mCherry = inhibitors of vaccinia virus infection (mCherry reporter signal). hit rate 0.63% among 310,000. Vaccinia virus mCherry reporter infection, fluorescence. Potency, µM (series often up to 36.5 µM), usual class: inhibitors; calls by dose curve; tested in A549 cells; also: nearly all actives have a fitted effect of over 35% in size
FMDV inh = antivirals against foot and mouth disease virus; FMDV antiviral cell-based qHTS; Potency, µM (highest dose often 57.9 µM), hits mostly inhibitors; hit rate 1.2% among 410,000; calls by dose curve; tested in HEK293T cells; also: read-out not given here; nearly all actives have a fitted effect of over 45% in size
Lassa entry inh = blocks Lassa virus binding to or entry into cells. hit rate 1.2% among 300,000. Potency, µM (titrated, usually from 37.9 µM), most hits filed as inhibitors. Lassa virus pseudotype entry inhibition, cell reporter; calls by dose curve; tested in HEK293 cells; also: nearly all actives have a fitted effect of over 50% in size
Vaccinia Venus = vaccinia inhibition (Venus reporter); Vaccinia virus Venus reporter expression, fluorescence; Potency, µM (highest dose often 36.5 µM), usual class: inhibitors; hit rate 0.46% among 330,000; AID 720580; calls by dose curve; tested in A549 cells; also: nearly all actives have a fitted effect of over 30% in size
Marburg entry inh = inhibitors of Marburg virus binding or cell entry; Marburg virus pseudotyped entry inhibition, cell reporter; Potency, µM (series often up to 37.8 µM), usual class: inhibitors; hit rate 1.8% among 300,000; calls by dose curve; tested in HEK293 cells
Numbers stand for hits; i = inactive; ? = inconclusive; nt = no result given; + = active, no number; ! = not active in a repeat. A selection: hits, their analogues and other compounds. The true share with any hit is near 6.5%.

SMILES | HCMV antiviral | Vaccinia mCherry | FMDV inh | Lassa entry inh | Vaccinia Venus | Marburg entry inh
Cc1cc(/C=C2\Sc3ccccc3N2C)cc(C)[n+]1CC1CCCO1 (stereo unspecified) | -100 | 8.9µM | ? | ? | ? | ?
CSc1ccc(/C=N/n2c(Cc3ccc(Br)cc3)n[nH]c2=S)cc1 | i | i | i | ? | i | i
CC(C)(C)CC(C)(C)NCC(O)COc1ccc2c(c1)CCC2 (stereo unspecified) | i | ? | ? | ? | ? | 7.1µM
COC(=O)[C@H](CC(C)C)NS(=O)(=O)N(Cc1ccccc1)[C@@H](CC(C)C)C(=O)OC | i | ? | i | nt | i | nt
COc1cc(/C=C2\NC(=S)NC2=O)ccc1OCc1cccc(C(=O)O)c1 | i | i | i | ? | i | ?
C=CCn1c(O)c(N=Nc2ccccc2)c2ccccc21 | i | ? | i | i | i | i
CC(Oc1cccc(Cl)c1)C(=O)Nc1ccc(S(=O)(=O)N(C)C2CCN(C)CC2)cc1 (stereo unspecified) | i | 11µM | i | i | ? | ?
N#CC1=C(N)N2C(=C(C#N)C13CCN(Cc1ccccc1)CC3)Nc1ccccc12 | i | nt | i | i | nt | i
COc1ccc(/C=C/C(=O)c2ccc(C)c([N+](=O)[O-])c2)cc1O | i | i | i | ? | i | ?
c1ccc(Cn2nnnc2C(c2ccccc2)N2CCN(Cc3ccncc3)CC2)cc1 (stereo unspecified) | nt | i | nt | nt | i | nt
CC(C)(C)NC(=O)CN1CCCN(C(=O)COc2ccc(Cl)c3ccccc23)CC1 | i | ? | i | ? | i | i
CCN1CCN(Cc2c(O)ccc3c2O/C(=C\C=C\c2ccccc2)C3=O)CC1 | ? | i | i | ? | i | ?
CN1CCN(C2=C(NS(=O)(=O)c3ccccc3)C(=O)c3ccccc3C2=O)CC1 | nt | nt | i | nt | nt | nt
Cc1cccc(Oc2nc3ccccn3c(=O)c2/C=C(\C#N)C(=O)NC2CCS(=O)(=O)C2)c1C (stereo unspecified) | -96 | i | ? | ? | i | ?
O=C(c1ccc(CS(=O)c2ccccc2Cl)o1)N1CCN(c2ccccc2F)CC1 (stereo unspecified) | -67 | i | i | i | i | nt
O=C(O)c1ccccc1C(=O)Nc1cccc([N+](=O)[O-])c1 | i | i | i | nt | i | nt
COC(=O)[C@@H]1[C@@H](c2ccccc2)NC(=O)N(CCc2cc(OC)c(OC)c(OC)c2)[C@@H]1C | nt | nt | nt | nt | nt | i
COc1ccc2[nH]c(C)c(CCNc3ccc(C(F)(F)F)cc3[N+](=O)[O-])c2c1 | i | i | ? | i | i | 2.51µM
O=C(NCCN1CCOCC1)c1cc2n(n1)[C@@H](C(F)(F)F)C[C@H](c1ccc(F)cc1)N2 | nt | nt | nt | nt | nt | i
COCCn1c(C)cc(C(=O)COC(=O)c2ccc(S(=O)(=O)N(C)C)cc2)c1C | -87.6 | i | i | i | i | i
Cc1ccc(S(=O)(=O)N(C(=O)c2ccncc2)c2ccc(OC(=O)c3ccncc3)cc2)cc1 | -68 | i | i | i | i | i
O=C(Nc1ccccc1[N+](=O)[O-])c1cncc(Br)c1 | -74 | nt | i | i | nt | i
Oc1ccc(C[C@H]2CNC(=S)N2CC2CCCN2C[C@H](Cc2ccc(O)cc2)N2C[C@H](Cc3ccc(O)cc3)N(CC3CCCCC3)C2=S)cc1 (stereo partly specified) | -93 | ? | ? | nt | 10µM | nt
COc1ccc(-c2cc(CNC(=O)CCl)on2)cc1 | -63 | nt | ? | ? | 8.9µM | ?
Cc1cc(Sc2nc(N)ncc2[N+](=O)[O-])ncn1 | -99 | i | ? | i | i | ?
SMILES | HCMV antiviral | Vaccinia mCherry | FMDV inh | Lassa entry inh | Vaccinia Venus | Marburg entry inh
CC1CCN(C(=O)Cn2cc(SCC(=O)NCc3ccc(F)cc3)c3ccccc32)CC1 | ? | i | i | i | i | nt
CC(=O)Nc1cc(C(=O)N2CCN(C(=O)c3ccco3)CC2)cc2ncn(CCc3ccccn3)c12 | nt | i | i | nt | i | nt
O=C(CCS(=O)(=O)c1ccc(Cl)cc1)Nc1nnc(-c2ccco2)o1 | i | 10µM | i | ? | ? | ?
CS(=O)(=O)Nc1cccc(C(=O)CC2(O)C(=O)Nc3ccccc32)c1 (stereo unspecified) | -67.7 | nt | i | i | nt | i
CCOC(=O)c1c(NC(=S)N2CCCCC2)sc2c1CCN(C(=O)OCC)C2 | -98 | i | i | i | i | ?
CC(C)[C@H](NC(=O)c1ccccc1)C(=O)Nc1cccc(S(=O)(=O)N2CCOCC2)c1 | + | i | i | i | i | i
C=CCc1ccccc1OCC(O)CN1CCN(CCN2C(=O)c3cccc4cccc(c34)C2=O)CC1 (stereo unspecified) | i | ? | 28µM | ? | ? | 11µM
O=S(=O)(c1ccccc1)N1CCN(c2ccnc3cc(Cl)ccc23)CC1 | ? | ? | 25.1µM | ? | ? | ?
COc1ccc(C(=O)N/N=C\c2coc3ccc(Cl)cc3c2=O)cc1 | -63 | nt | ? | nt | nt | nt
N#Cc1c(NCc2ccccc2)ccnc1Cl | -69 | i | i | i | i | i
N=c1ccn(Cc2ccc(Cl)cc2)cc1 | -93 | nt | ? | ? | ? | ?
O=C(Nc1ccc2c(c1)CCC2)Nc1ccccc1F | i | nt | i | nt | nt | nt
C=COC[C@H]1CN2[C@@H](CC[C@@H](C)[C@@H]2c2ccc(Br)cc2)C(=O)O1 | nt | nt | nt | nt | nt | i
CN1C(=O)C(Cc2nc3ccccc3c(=O)n2-c2ccccc2)c2ccccc21 (stereo unspecified) | i | nt | i | i | nt | i
O=C1c2ccccc2C(=O)N1CCCCSc1nc2ccccc2c(=O)n1CCCN1CCOCC1 | -103.7 | i | i | ? | i | ?
O=C(Nc1nc(-c2ccccn2)cs1)c1ccco1 | i | 2.51µM | i | ? | ? | ?
Cc1ccc(-c2nc3c(Cl)cc(C(F)(F)F)cn3c2Cc2ccccc2C(F)(F)F)cc1 | i | i | i | nt | i | nt
OC(c1ccc2c(c1)CN(Cc1cccc3nccnc13)CCO2)C1CCCCC1 (stereo unspecified) | nt | i | i | nt | i | nt
O=C(NC(=O)c1ccccc1O)c1ccc(C(F)(F)F)cc1 | i | i | i | ? | i | ?
COc1cc(OC)c(NC(=O)c2c(C)nn(-c3ccc(C)cc3)c2-n2cccc2)cc1Cl | i | i | i | i | i | nt
COC(=O)c1ccccc1NC(=O)CN1CCCCC1 | i | + | i | ? | + | ?
Cc1ccccc1CN1CCc2c(OCC(=O)N3CCCc4ccccc43)cccc2C1=O | -62 | i | 40µM | ? | ? | ?
Nc1nc(-c2ccccn2)nc(N)c1Cc1ccccc1F | -102 | i | i | ? | i | ?
CCCn1c(C)cc(C(=O)COc2ccc(C)nc2[N+](=O)[O-])c1C | -89.0 | i | i | i | i | ?
Cc1cc(O)c(C(=O)/C=C/c2ccc(Cl)cc2)c(=O)o1 | i | i | 25.1µM | i | i | i
Cc1cc(N2CCOCC2)nc(NCc2ccccc2)n1 | i | i | nt | i | ? | ?
O=C(Nc1ccccc1Cl)C1C(c2ccccc2)C1(Cl)Cl (stereo unspecified) | i | nt | i | nt | nt | nt
COC(=O)[C@@H]1[C@@H](CO)[C@@H]2Cn3c(ccc(Br)c3=O)[C@H]1N2S(=O)(=O)c1cn(C)cn1 | i | nt | nt | nt | nt | nt
O=C(c1cc(-c2ccncc2)nc2ccccc12)N1CCN(Cc2ccccc2)CC1 | i | i | i | ? | i | 7.94µM
Cc1ccc2c(c1)[C@@H]1CN(C)CC[C@@H]1N2S(=O)(=O)c1ccc([N+](=O)[O-])cc1 | i | ? | i | i | ? | ?

Source: PubChem BioAssay (National Center for Advancing Translational Sciences (NCATS))
